This is a sample that favours compounds with a hit; in the whole collection about 0.69% have one here.
MRP reversal = reverses drug resistance mediated by MRP | AID 602 | differential viability (reversal), % at 10 µM | 0.04% of 85,000 active | H69AR cells + 2 uM doxorubicin, CellTiter-Glo, 72 h;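 active means viability drop by adding the cancer drug above about 55%, with treated viability meeting a 40% cutoff, limit read from the data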;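 further: viability without doxorubicin minus viability with 2 µM doxorubicin for each compound; larger differential means the compound sensitizes cells more to doxorubicin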
MRP1 act = MRP-1 activation; 0.61% of 140,000 active; AID 799; H69AR cells + doxorubicin, viability rescue, CellTiter-Glo; viability increase, % at 10 µM;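 active means viability gain under doxorubicin at or above a set limit, the compound median plus 3 SD, cut at about 4.7% in these data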;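 further: MRP-1 overexpressing cells given doxorubicin 25 µM after compound pretreatment; 18-22 h compound pretreatment then 72 h with doxorubicin before readout; 0% = doxorubicin-only wells and 100% = vehicle-treated cells without doxorubicin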
Phagocyt inh = blocks phagocytosis by macrophages | inhibition, % at 5 µM | 0.07% of 110,000 active | J774A.1 macrophage IgG-bead phagocytosis, imaging;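 active means inhibition above the mean of the plate negative controls plus 5 SD, cut at about 13% in these data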;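 further: phagocytic index as fraction of beads internalized from green versus red external bead signal; plate controls were DMSO negative control for no effect and cytochalasin-D positive control for full effect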
The depositor's hits bear a star; nt = no result given; [ ] = another dose, or the depositor's remark.

SMILES	MRP reversal	MRP1 act	Phagocyt inh
COc1ccc(C(=O)Nc2ccc(C)cc2C(=O)c2ccccc2)c(OC)c1	nt	0	-7
Cc1ccc(N(C)S(=O)(=O)c2cccc(C(=O)Oc3ccc4c(C)cc(=O)oc4c3)c2)cc1	nt	4.8*	-4
CCn1nnnc1SCC(=O)Nc1ccc2c(c1)OCO2	-9	-4	nt
CCOC(=O)CC(NS(=O)(=O)c1ccc(OC)c(C)c1)c1cccc([N+](=O)[O-])c1 (centres undefined)	nt	-3	1
CCOC(=O)c1ccc(NC(=O)C2CCN(C(=O)c3ccc(OC)c(OC)c3)CC2)cc1	-2	11*	nt
Clc1ccc(-c2cn3c(n2)-c2ccccc2C3)cc1Cl	nt	-1	-9
O=C(COC(=O)C1CC(O)CN1S(=O)(=O)c1ccc(Cl)cc1)c1cccc(Cl)c1 (centres undefined)	nt	-1	-12
CC1(C)O[C@@H]2C[C@H]3[C@@H]4C[C@H](F)C5=CC(=O)C=C[C@]5(C)[C@@]4(F)[C@@H](O)C[C@]3(C)[C@]2(C(=O)CO)O1	4	4	nt
Cc1ccc(C(=O)N2CCN(C3c4cccc5cccc(c45)C3NS(=O)(=O)c3ccccc3)CC2)cc1 (centres undefined)	21	-5	nt
CCOc1ccc(N2C(=O)CC(N3CCC(O)(c4ccc(Br)cc4)CC3)C2=O)cc1 (centres undefined)	-2	0	0
C=CCOc1ccc(CNc2nn[nH]n2)cc1OC	nt	-2	0
N#Cc1nc(-c2ccc(OCc3ccccc3)cc2)oc1NCc1cccnc1	-12	-3	-1
Oc1ccc(-c2nc(-c3ccc(O)c(O)c3)cs2)cc1	-27	9.1*	2
O=C1N=C(N2CCN(c3ccccc3)CC2)S/C1=C/c1cccs1	nt	-1	-5
CC(C)c1ccc(NC(=O)C2CCCN(S(=O)(=O)c3cnc[nH]3)C2)cc1 (centres undefined)	8	1	0
COc1cccc(-c2cc(C(=O)NCCCn3ccnc3)c3ccccc3n2)c1	nt	-3	-6
O=c1[nH]c(C2CCCN(S(=O)(=O)c3ccccc3)C2)nc2c1nnn2Cc1ccccc1F (centres undefined)	20	1	nt
Cc1ccc2nc(-c3ccc(Br)o3)oc(=O)c2c1	4	-2	-3
Cc1ccc(CNC(=O)C(=O)NCC(c2ccco2)N2CCOCC2)cc1 (centres undefined)	nt	1	-15
CN(C)c1oc(-c2ccc(OCc3ccccc3)cc2)nc1C#N	2	4.7*	-2
CCCc1nc(SCC(=O)Nc2nc3c(s2)CCCC3)c2ccccc2n1	nt	2	nt
CCOc1ccc(-c2nc(C#N)c(N3CCCCCC3)o2)cc1	-10	5.7*	-1
O=C(NCCc1ccccc1)C(NS(=O)(=O)c1cccc2nsnc12)c1ccccc1 (centres undefined)	10	-2	-2
O=C(NC1CCCC1)C(c1c[nH]c2ccccc12)N(C(=O)Cn1nnc(-c2ccc(Cl)cc2)n1)c1ccccc1 (centres undefined)	nt	11*	nt
Brc1ccc2ncc(Br)cc2c1	nt	-1	-9
SMILES	MRP reversal	MRP1 act	Phagocyt inh
COc1ccc(OC)c(NC(=O)CSc2nnc(CNC(=O)COc3ccc(Cl)cc3)o2)c1	13	5.6*	3
CCOC(=O)c1cnc(SC)nc1Oc1cccc(NC(=O)c2cccc(Cl)c2Cl)c1	nt	0	-1
Cc1nnc2n(Cc3ccccc3)c(=O)c3c4c(sc3n12)CN(Cc1ccccc1)CC4	25	nt	1
CC(C)c1nnc(NC(=O)CSc2nc3ccccc3s2)s1	-1	-1	-1
C=C(C)C(=O)NC1=NN(c2ccccc2)C(=O)C1	nt	6.0*	-8
CCOC(=O)C(=NCCOC)NNc1cc(Cl)ccc1Cl	nt	0	-9
Cc1nc(=O)c(-c2ccccc2)c(C)n1-c1ccccc1O	-7	2	3
Cc1ccc(-c2nc3ncccn3c2NC2CCCC2)o1	9	-4	nt
COc1cc2nc(-c3ccc(Br)o3)oc(=O)c2cc1OC	8	-2	95*
CCOc1cc(/C=N/NC(=O)CCCC(=O)NC2CCCCC2)ccc1O	nt	-2	nt
CCOC(=O)CSc1nnc(CSc2nc3sc4c(c3c(=O)[nH]2)CCCC4)n1-c1ccccc1	-14	-1	nt
N#Cc1nc(COc2ccc(F)cc2)oc1N1CCCC1	-2	4.8*	3
CCCn1c(C)cc(/C=C(\C#N)C(=O)OCC(=O)NC(=O)NCC)c1C	14	-3	0
CCN(CC)C(=O)C(=O)c1c(-c2ccccc2)[nH]c2ccccc12	nt	23*	4
CCOC(=O)c1c(OCC)[nH]c2ccc(O)cc12	1	0	nt
CC[n+]1c(/C=C/Nc2ccccc2)sc2ccccc21	nt	-2	-2
O=C1OC(Nc2ccccn2)c2ccccc21 (centres undefined)	-17	32*	-1
Cc1ccc(NC(=O)c2noc3c2CCc2ccccc2-3)cc1	-16	-1	-1
CCN(CC)S(=O)(=O)c1cc(C(=O)Nc2nncs2)c(Cl)cc1Cl	31	-5	26*
S=C(NN=C1C2CC3CC(C2)CC1C3)Nc1ccccc1	-1	-1	0
O=C1CC(c2nc3ccccc3[nH]2)CN1c1ccccc1F (centres undefined)	24	0	-2
COc1cccc(/C=N/NC(=O)c2cc(-c3cccn3C)n[nH]2)c1O	nt	7.1*	-8
COc1ccc(NC(=O)CSc2nnc(CNC(=O)COc3ccc(Cl)cc3)o2)c(OC)c1	16	4	2
CCN1CCCC1CN(Cc1cc2ccc(C)cc2[nH]c1=O)C(=S)Nc1ccc(OC)cc1OC (centres undefined)	nt	-1	-1
Cn1cc(C(=O)c2ccc(Cl)cc2Cl)cc1C(=O)N/N=C(\N)COc1cccc(C(F)(F)F)c1	-40	-2	-1
SMILES	MRP reversal	MRP1 act	Phagocyt inh
COc1ccccc1C1C(C(=O)c2sc(C)nc2C)=C(O)C(=O)N1CCN1CCOCC1 (centres undefined)	nt	7.6*	-1
COc1cc([N+](=O)[O-])ccc1NC(=O)CC(C)C	nt	0	-1
O=C(CC(c1ccccc1)c1ccccc1O)NCc1ccccc1Cl (centres undefined)	nt	-2	-4
Cc1ccc(C(=O)Nc2nc(=O)n(C(=O)CC(C)C)s2)cc1	nt	3	0
C[C@]12C=CC(=O)C=C1CC[C@H]1[C@@H]3C[C@@H](O)[C@](O)(C(=O)CO)[C@@]3(C)C[C@H](O)[C@@]12F	nt	5.2*	nt
CCCn1c2c(c(O)c(C(=O)Nc3nccs3)c1=O)CCCC2	10	-1	-1
CN(Cc1ccccc1)c1ncnc2c1cnn2-c1ccccc1	2	5.3*	-1
COC(=O)N/N=C/c1ccc(-c2cccc(Cl)c2)o1	nt	4.8*	4
Cc1ccc(-n2c(C)nnc2SCC(=O)Nc2ccccc2)cc1	8	5.9*	nt
CCCCn1[nH]c(-c2ccccc2)cc1=O	nt	3	10
COc1ccc(-c2[nH]ncc2Oc2ccccc2OC)c(O)c1	-20	-4	-1
Cc1cccc(Nc2nnc(SCC(=O)Nc3cccnc3Cl)s2)c1	nt	8.1*	1
O=C(COC(=O)COc1ccccc1)NC1CCCc2ccccc21 (centres undefined)	nt	1	-6
CCc1noc(C)c1C(=O)Nc1nc(-c2cc(C)ccc2C)c(C)s1	nt	5.5*	8
Cc1occc1C(=O)NNC1=CC(=O)CC(C)(C)C1	nt	0	2
CCCCCOc1ccc(/C=c2\sc3nc(=O)c(-c4ccccc4)nn3c2=O)cc1OC	nt	0	-4
